# From PubChem BioAssay (NCI)
# About 83,000 compounds went through this panel and 20% of them were active in at least one assay; those are over-represented in the sample as a whole.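 Compound tested at a single concentration for 48 hours in 96-well plates; a percent growth value below 10 was scored as active.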 Activity calls are given as the source filed them.
# Test system: DU-145 prostate
# Experiment: NCI-60 one-dose screen, 48 h (100 = growth as untreated, 0 = no growth, -100 = all killed)
# Conditions: 10 µM unless noted
row,SMILES,growth
1,CC1=CCc2ccccc21,111% (inactive)
2,O=C1Nc2ccccc2/C1=C/C(=O)c1ccc(N2CCCCC2)cc1,66.8% (inactive)
3,COc1ccc2nc3c(cc2c1)C(=O)CC(c1ccccc1)C3 (configuration not stated),1.12% (active)
4,Oc1ccc(N=Nc2nccs2)c(O)c1,64% (inactive)
5,Cc1cc(-c2ccc(N=Nc3c(S(=O)(=O)O)cc4cc(S(=O)(=O)O)cc(N)c4c3O)c(C)c2)ccc1N=Nc1cc(S(=O)(=O)O)c2ccccc2c1O,112% (inactive)
6,C#CCNC(=O)CC[C@]1(C)[C@H]2CC[C@@H]3[C@@H]([C@@](C)(O)CCC=C(C)C)CC[C@@]3(C)[C@]2(C)CC[C@H]1C(=C)C,52.7% [100 µM] (inactive)
7,CC(=O)Nc1ccc2nc3ccc(NC(C)=O)cc3[n+](-c3ccccc3)c2c1,117% (inactive)
8,CCN(CC)CCCCCCNc1cccc2cc(Br)cnc12,91.4% (inactive)
9,COc1ccc(NC(=S)NNc2ccc(-c3ccc(OC)c(OC)c3)nn2)cc1,107% (inactive)
10,O=[N+]([O-])c1cc([N+](=O)[O-])c(NN=C(c2ccc(O)cc2)c2ccc(O)cc2)cc1Cl,-77.9% (active)
11,CC(C)C1=NOC(=O)C1=Cc1cn(-c2ccccc2)nc1-c1cccc([N+](=O)[O-])c1,84.9% (inactive)
12,C=C(C)[C@@H]1CC[C@]2(C(=O)NCCNCCNCCN)CC[C@]3(C)[C@H](CC[C@@H]4[C@@]5(C)CC[C@H](O)C(C)(C)[C@@H]5CC[C@]43C)[C@@H]12,-8.34% [100 µM] (active)
13,O=C1COCCN1c1ccc(Nc2nc(Cl)nc(N3CCOCC3)n2)cc1,102% (inactive)
14,Cn1cc(-c2noc(-c3cn(C)c4ncc(F)cc34)n2)c2cc(Br)ccc21,84.6% (inactive)
15,CC1(C)NCCC[C@]2(C)[C@H]3C=CC4=C5C[C@](C)(CO)CC[C@]5(C)CC[C@@]4(C)[C@]3(C)CC[C@@H]12,-89.5% [100 µM] (active)
16,CCCC(NC(=O)OCc1ccccc1)C(=O)O (configuration not stated),107% (inactive)

row,SMILES,growth
1,CC(C)C1=NOC(=O)C1=Cc1cn(-c2ccccc2)nc1-c1ccc(Cl)cc1,94.3% (inactive)
2,COc1cc(OC)cc(C(=O)Nc2cc(-c3cccnc3)nc(NCCCN3CCOCC3)n2)c1,104% (inactive)
3,Brc1ccc2c(c1)CN(C1CCCCC1)CO2,111% (inactive)
4,CC/C=C(\C)C(CCC)(CN=O)C(=O)OCC (configuration not stated),111% (inactive)
5,O=C(Nc1ccc(F)cc1)c1ccccc1,104% (inactive)
6,O=C(O)c1cccc(CN2CCN(c3cc4c(cc3F)c(=O)c(C(=O)O)cn4C3CC3)CC2)c1O,112% (inactive)
7,COC(=O)c1c(C)[nH]c(/C=C2\N=C(c3ccc[nH]3)C=C2OC)c1C,9.5% (active)
8,C=CCCC1(C)NC(=O)NC1=O (configuration not stated),102% (inactive)
9,O=[N+]([O-])c1cccc(N=NNc2cccc([N+](=O)[O-])c2)c1,86.2% (inactive)
10,Cc1ccc(N)c(O)c1,115% (inactive)
11,CCN(CC)c1ccc2cc(NC(=O)OCCNC(=O)CCNC(=O)[C@H](CC(C)C)NC(=O)C(C)(C)NC(=O)C(C)(C)NC(=O)[C@H](CC(C)C)NC(=O)CCNC(=O)C(C)(C)NC(=O)[C@H](CC(C)C)NC(=O)CCNC(=O)[C@@](C)(CC)NC(=O)[C@H](C)NC(=O)CCNC(=O)C(C)(C)NC(=O)[C@H](C)NC(=O)[C@@H]3CCCN3C(=O)[C@@](C)(CC)NC(=O)[C@H](Cc3ccccc3)NC(=O)C3CCCN3C(=O)C(C)(C)NC(=O)C3CCCN3C(=O)C(C)(C)NC(C)=O)c(=O)oc2c1 (some centres not stated),-100% (active)
12,COC(=O)[C@]12CCC(C)(C)C[C@H]1C1=CC[C@@H]3[C@@]4(C)C/C(=C/c5cccnc5)C(=O)C(C)(C)[C@@H]4CC[C@@]3(C)[C@]1(C)CC2,7.21% [100 µM] (active)
13,CC(C)[C@H]1COC(=O)N1[C@@H]1C(=O)N([C@@H](CCC(=O)N2CCN(C3CCCC3)CC2)C(=O)N[C@@H]2CCCc3ccccc32)[C@@H]1/C=C/c1cccc(Cl)c1,65.3% (inactive)
14,CCN=Cc1c(O)c(O)c(C(C)C)c2cc(C)c(-c3c(C)cc4c(C(C)C)c(O)c(O)c(C=NCC)c4c3O)c(O)c12,53% (inactive)
15,O=c1cc(-c2ccccc2)oc2c(O)c(O)ccc12,68.4% (inactive)
16,COc1ccc(C2NC(=O)C(C#N)c3c2sc2c(F)cccc32)cc1 (configuration not stated),67.8% (inactive)
